According to the OligoGym collection:
Also: reference of the scale not given here.

These sequences were tested against ZNF250 (assay: pooled miR-30 sensor sort-seq; sequence = guide strand). Conditions: shRNA.
In the case of TTTGTGACACTGAATCGCCAAA, the sensor-assay potency score (higher = more potent) is reported as -1.66. In the case of TACACTGCACACATAGGGCTTC, the sensor-assay potency score (higher = more potent) is reported as -0.55. TAAGACCTGAACTTCACGGTGG was tested, and the sensor-assay potency score (higher = more potent) was 0.671. With TTACTAAGGACTGAGCTCTGGC the sensor-assay potency score (higher = more potent) was 0.163.

These sequences were tested against ZNF259 in the same assay as above. Conditions: shRNA.
Work on TTGTACTAGCTTCATGTTGGTC yielded a sensor-assay potency score (higher = more potent) of -0.732. Sequence TTGTAGTGTGTGATCACCAGGG has a sensor-assay potency score (higher = more potent) of 0.392. TAACACAATAGGCTCACACTTG was tested, and the sensor-assay potency score (higher = more potent) was -0.434. TAAACTCCTGTAGTCTCTCCGT gave a sensor-assay potency score (higher = more potent) of -0.469. With TCAGTCTTCACCACTTCTCTGT the sensor-assay potency score (higher = more potent) was 0.0434. TCACACTTGCATCACAAGCTGT gave a sensor-assay potency score (higher = more potent) of -0.681. Sequence TTGCAGTAACAGTTCATGCATA has a sensor-assay potency score (higher = more potent) of -0.757. With TTTTCCACAAAACTGTTCCCTG the sensor-assay potency score (higher = more potent) was -0.697. In the case of TTCAGTTTGACAATGAACTCAT, the sensor-assay potency score (higher = more potent) is reported as 0.875. With TTCATTTCTGAGATCTTCCTCT the sensor-assay potency score (higher = more potent) was 0.123. In the case of TTCTGAGATCTTCCTCTTCTGG, the sensor-assay potency score (higher = more potent) is reported as -1.55. TTCGATGATCTGGTCCATCTTC showed a sensor-assay potency score (higher = more potent) of -0.231.
